# Data as given in PubChem BioAssay (NCI).
# Where “and” joins values, the source holds several entries; their conditions need not be identical. Equal entries are not always repeated. The panel holds about 79,000 compounds, 15% with a hit somewhere; the sample as a whole holds those more often. Some structures have more than one record in an assay (separate samples or runs), and their calls can disagree. Calls of active or inactive are those of the source. Rule as the data show it: active = growth inhibition above about 70%; inactive = the rest.
# What was measured:
# [1] = NCI Yeast Anticancer Drug Screen. Data for the rad50 strain (AID 155);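 also: 0% = growth of vehicle-only cultures of the same strain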; conditions: S. cerevisiae rad50 strain growth inhibition, stronger effect = higher value
# Summary of the method: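 Relative growth inhibition (compound vs vehicle) was measured in yeast with a defined repair-gene alteration.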
# [2] = NCI Yeast Anticancer Drug Screen. Data for the mec2-1 strain (AID 157); conditions: S. cerevisiae mec2-1 strain, stronger effect = higher value
# Summary of the method: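 mec2-1 yeast strain, carrying an alteration in DNA damage repair or cell cycle control, was exposed to compounds; growth inhibition was measured relative to vehicle-treated controls.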
# [3] = NCI Yeast Anticancer Drug Screen. Data for the sgs1 mgt1 strain (AID 161);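 also: 0% = growth of cultures given vehicle only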; conditions: S. cerevisiae sgs1 mgt1 strain, stronger effect = higher value
# Summary of the method: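 Growth of a repair-deficient yeast mutant was monitored after compound treatment and expressed as inhibition relative to vehicle-treated cultures.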
# [4] = NCI Yeast Anticancer Drug Screen. Data for the cln2 rad14 strain (AID 165);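 also: 0% = growth equal to vehicle treated cultures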; conditions: S. cerevisiae cln2 rad14 strain, stronger effect = higher value
# Summary of the method: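 Yeast carrying cln2 and rad14 alterations (cell cycle control and DNA damage repair) were exposed to compounds. Growth inhibition was measured against vehicle-treated controls.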
# [5] = NCI Yeast Anticancer Drug Screen. Data for the bub3 strain (AID 167); conditions: S. cerevisiae bub3 mutant strain, stronger effect = higher value
# Summary of the method: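 Screening used yeast with an engineered genetic alteration affecting cell cycle control. Compound-exposed cultures were compared with vehicle cultures, and reduced growth was taken as inhibition.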
# [6] = NCI Yeast Anticancer Drug Screen. Data for the mlh1 rad18 strain (AID 175); conditions: S. cerevisiae mlh1 rad18 strain growth inhibition, stronger effect = higher value
# Summary of the method: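 Growth inhibition of the yeast strain was measured after compound exposure and expressed relative to vehicle-treated controls. The strain carries defined defects in DNA damage repair.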
# [7] = at 5.0 µM (retest, dose inferred, filed as 0.5)
# [8] = at 50.0 µM (retest, dose inferred, filed as 5.0)
Structure (SMILES),"growth inhibition [1, 7]","growth inhibition [1, 8]",growth inhibition ([1]; at 50.0 µM),"growth inhibition [2, 7]","growth inhibition [2, 8]",growth inhibition ([2]; at 50.0 µM),"growth inhibition [3, 7]","growth inhibition [3, 8]",growth inhibition ([3]; at 50.0 µM),"growth inhibition [4, 7]","growth inhibition [4, 8]",growth inhibition ([4]; at 50.0 µM),"growth inhibition [5, 7]","growth inhibition [5, 8]",growth inhibition ([5]; at 50.0 µM),"growth inhibition [6, 7]","growth inhibition [6, 8]",growth inhibition ([6]; at 50.0 µM)
CCC[CH2][Sn]1([CH2]CCC)[O]Cc2nc(C)ccc2[O]1,27% (inactive),92% (active),77.5% (active),29% (inactive),96% (active),81.8% (active),40% (inactive),96% (active),80% (active),15% (inactive),93% (active),71.9% (active),33% (inactive),96% (active),83.7% (active),40% (inactive),96% (active),85.5% (active)
Cc1cccc2cc3ccccc3c[n+]12,5% (inactive),63% (inactive),89.9% (active),6% (inactive),49% (inactive),84% (active),-12% (inactive),79% (active),97.3% (active),2% (inactive),73% (active),62.2% (inactive),-1% (inactive),57% (inactive),54.2% (inactive),14% (inactive),89% (active),91% (active)
[N-]=[N+]=NS(=O)(=O)c1cccc([N+](=O)[O-])c1,8% (inactive),100% (active),80.2% (active),-17% (inactive),100% (active),87.1% (active),-34% (inactive),99% (active),89.1% (active),8% (inactive),99% (active),90.8% (active),-24% (inactive),100% (active),90.8% (active),-5% (inactive),100% (active),92.7% (active)
[O-][n+]1onc2ccccc21,47% (inactive),99% (active),98.3% (active),30% (inactive),99% (active),52% (inactive),29% (inactive),99% (active),49.9% (inactive),34% (inactive),99% (active),97.7% (active),38% (inactive),99% (active),46.7% (inactive),63% (inactive),99% (active),98.2% (active)
Nc1nc(CCl)cs1,-2% (inactive),-5% (inactive),-2.05% (inactive) and -11.7% (inactive),0% (inactive),-2% (inactive),-24.7% (inactive) and -9.55% (inactive),1% (inactive),-3% (inactive),-17.6% (inactive) and -0.25% (inactive),-7% (inactive),-8% (inactive),75.8% (active) and -22.8% (inactive),-4% (inactive),-7% (inactive),52.4% (inactive) and 4.7% (inactive),-2% (inactive),-6% (inactive),17.8% (inactive) and -17% (inactive)
CCOP(=S)(OCC)SC(O)(C(F)F)C(F)F,5% (inactive),34% (inactive),28.8% (inactive),-3% (inactive),54% (inactive),22.9% (inactive),3% (inactive),62% (inactive),42% (inactive),-3% (inactive),32% (inactive),22.4% (inactive),-2% (inactive),69% (inactive),39.4% (inactive),0% (inactive),78% (active),30.7% (inactive)
CC(C)COP(=O)(O)OCC(C)C.[Al],-2% (inactive),-11% (inactive),3.45% (inactive),-4% (inactive),-9% (inactive),16.6% (inactive),-5% (inactive),-4% (inactive),3.05% (inactive),-1% (inactive),3% (inactive),-12.1% (inactive),1% (inactive),31% (inactive),-0.75% (inactive),-2% (inactive),-10% (inactive),18.2% (inactive)
O=S(=O)(CCl)C(Cl)(Cl)Cl,9% (inactive) and 5% (inactive),92% (active) and 61% (inactive),94.5% (active) and 63.5% (inactive),13% (inactive) and -32% (inactive),66% (inactive) and 49% (inactive),94.6% (active) and 62.2% (inactive),4% (inactive) and 3% (inactive),59% (inactive) and 67% (inactive),97% (active) and 51.5% (inactive),-2% (inactive) and 1% (inactive),44% (inactive) and 36% (inactive),83.6% (active) and 43.4% (inactive),36% (inactive) and 1% (inactive),80% (active) and 56% (inactive),92.7% (active) and 67.8% (inactive),5% (inactive) and 4% (inactive),86% (active) and 73% (active),95.8% (active) and 69.7% (inactive)
